AGP1-GFP MLPCN: modulators of AGP1-GFP expression in yeast TOR pathway, primary screen, cell-based, multiplex flow cytometry, S. cerevisiae, MLPCN library | 3 h; GFP as percent of DMSO wells | GFP response vs DMSO, % at 10 µM | 320,000 tested, 0.02% active;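 active = GFP response relative to DMSO above a set limit, near screen average plus 3 SD, cut at about 150% in these data; inconclusive = fewer than 70 cells counted for the yeast strain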;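 note: median GFP channel fluorescence of the gated AGP1 strain per well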
DSG3 Ab inh: inhibitors of pemphigus antibody binding to DSG3, primary screen, biochemical, bead-based, flow cytometry, scFv-GFP; 310,000 tested, 0.48% active; DSG3-coupled beads, scFv-anti-DSG3-GFP binding; stronger effect = lower value; binding (percent of control), % at 10 µM;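 active = binding more than 3 SD below its plate's average and above zero; inconclusive = below that plate limit but binding exactly zero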;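 note: hits lower antibody fragment binding to DSG3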
Target sequence (P32926 whole entry, looked up, the tested form may be a part): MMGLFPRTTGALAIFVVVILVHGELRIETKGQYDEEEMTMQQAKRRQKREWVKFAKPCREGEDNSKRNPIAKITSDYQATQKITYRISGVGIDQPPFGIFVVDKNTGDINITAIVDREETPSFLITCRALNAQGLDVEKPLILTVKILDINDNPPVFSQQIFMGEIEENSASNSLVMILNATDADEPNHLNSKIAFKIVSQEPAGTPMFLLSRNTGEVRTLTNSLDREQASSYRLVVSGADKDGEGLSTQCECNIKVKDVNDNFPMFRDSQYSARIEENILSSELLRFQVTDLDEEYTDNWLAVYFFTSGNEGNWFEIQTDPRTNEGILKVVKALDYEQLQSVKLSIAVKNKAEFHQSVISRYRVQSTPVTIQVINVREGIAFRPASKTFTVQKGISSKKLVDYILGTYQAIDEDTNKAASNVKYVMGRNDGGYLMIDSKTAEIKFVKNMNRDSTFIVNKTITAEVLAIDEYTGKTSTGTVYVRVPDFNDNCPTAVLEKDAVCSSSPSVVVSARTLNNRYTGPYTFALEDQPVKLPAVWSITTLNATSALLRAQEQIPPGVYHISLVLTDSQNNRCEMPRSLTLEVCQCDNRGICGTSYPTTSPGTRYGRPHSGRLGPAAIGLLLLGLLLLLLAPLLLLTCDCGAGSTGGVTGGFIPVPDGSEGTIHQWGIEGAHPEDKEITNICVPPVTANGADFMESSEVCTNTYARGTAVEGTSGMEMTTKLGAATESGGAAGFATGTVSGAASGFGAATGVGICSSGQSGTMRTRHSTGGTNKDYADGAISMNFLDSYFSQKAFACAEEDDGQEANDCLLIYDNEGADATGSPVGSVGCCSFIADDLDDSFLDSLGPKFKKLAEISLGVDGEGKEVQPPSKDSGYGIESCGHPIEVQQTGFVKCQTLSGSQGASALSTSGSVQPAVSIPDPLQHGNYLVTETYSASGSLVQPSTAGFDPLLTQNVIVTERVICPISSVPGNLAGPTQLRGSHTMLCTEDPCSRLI
LAP4 TOR yeast: modulators of LAP4-GFP expression in yeast, primary screen, S. cerevisiae, multiplex flow cytometry, MLPCN library; 320,000 tested, 0.34% active; GFP response vs DMSO, % at 10 µM; 3 h; median GFP as percent of DMSO wells;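 active = GFP response vs DMSO above a set limit, about the screen mean plus 3 SD, cut at about 150% in these data; inconclusive = under 70 cell events counted for the yeast strain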
RPL19A TOR yeast: RPL19A-GFP expression modulators in yeast, primary screen, cell-based, S. cerevisiae, multiplex flow cytometry, MLPCN; S. cerevisiae RPL19A-GFP strain, 3 h; stronger effect = lower value; percent response vs DMSO, % at 10 µM; 330,000 tested, 0.3% active; AID 2025, 2009;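 active = percent response vs DMSO below 50%; inconclusive = fewer than 70 events counted for the yeast strain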;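 note: median channel GFP fluorescence of the barcoded RPL19A-GFP strain; lower means less RPL19A-GFP as with rapamycin TOR inhibition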
MEP2-GFP yeast: modulators of MEP2-GFP levels in yeast, primary screen, S. cerevisiae, multiplex flow cytometry, MLPCN library; S. cerevisiae MEP2-GFP strain, 3 h; 100% = DMSO control level; GFP response vs DMSO, % at 10 µM; 330,000 tested, 0.51% active;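 active = GFP response versus DMSO above a set limit, roughly screen mean plus 3 SD, cut at about 180% in these data; inconclusive = fewer than 70 cells counted for a yeast strain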;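 note: median GFP fluorescence of the barcode-gated MEP2-GFP cells per well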
CIT2-GFP yeast: modulators of CIT2-GFP expression in yeast, primary screen, S. cerevisiae, GFP fusion, multiplex flow cytometry, MLPCN library; GFP response vs DMSO, % at 10 µM; S. cerevisiae CIT2-GFP strain, 3 h; 100 means same as DMSO wells; 320,000 tested, 0.065% active; AID 2029, 2009;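 active = GFP response relative to DMSO above a set limit, near the screen mean plus 3 SD, cut at about 150% in these data; inconclusive = Fewer than 70 cells measured for a yeast strain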;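 note: ratio of well median GFP fluorescence to mean of DMSO wells on the plate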
Each line names hits and unclear results; the compound was inactive in the other large screens; [ ] = dose if it differs, or a comment. Sampled rows, rich in hits. Any-hit rate of the full collection: about 1.2%.

C=C(C)C1CC=C(C)/C(=N/NC(=O)CNc2ccc(OCC)cc2)C1 (configuration not stated)	AGP1-GFP MLPCN inconclusive, MEP2-GFP yeast 207[may fluoresce violet], CIT2-GFP yeast inconclusive
COC(=O)c1ccc(NS(=O)(=O)c2ccc3c(c2)n(C)c(=O)n3C)cc1	DSG3 Ab inh 76
CC(C)(C)c1ccc(C(=O)Nc2ccccc2NC(=O)c2ccco2)cc1	none
O=C(Nc1ccc(Cl)c(Cl)c1)OCc1cncs1	none
CN(Cc1ccccc1)C(=O)CN1CCN(S(=O)(=O)c2ccccc2F)CC1	none (no result: AGP1-GFP MLPCN, LAP4 TOR yeast, RPL19A TOR yeast, MEP2-GFP yeast, CIT2-GFP yeast)
COc1ccc(NC(=O)Cc2ccccc2)cn1	none
COC(=O)c1cc(/C=C/c2ccccc2)on1	DSG3 Ab inh -27
O=C1/C(=C\c2cccs2)SC(=S)N1C1CCS(=O)(=O)C1 (configuration not stated)	AGP1-GFP MLPCN inconclusive, LAP4 TOR yeast inconclusive, RPL19A TOR yeast 13[may fluoresce violet], MEP2-GFP yeast inconclusive, CIT2-GFP yeast inconclusive
CCOC(=O)N1CCN(C(=O)c2ccc(NS(=O)(=O)c3ccc4[nH]c(=O)[nH]c4c3)cc2)CC1	none
CC(C)(C)C1CCC(C(=O)Nc2ccccc2)CC1 (configuration not stated)	DSG3 Ab inh 66
Cc1ccnc(SCC(=O)N2CCC(C(N)=O)CC2)n1	AGP1-GFP MLPCN inconclusive, RPL19A TOR yeast 15[may fluoresce violet], MEP2-GFP yeast 358[may fluoresce violet], CIT2-GFP yeast inconclusive (no result: DSG3 Ab inh)
CCOC(=O)c1oc2ccccc2c1CSc1nnnn1-c1ccc(OC)cc1	AGP1-GFP MLPCN inconclusive, MEP2-GFP yeast 248[may fluoresce violet], CIT2-GFP yeast inconclusive
COc1ccc(N(CC(=O)NCc2ccco2)S(=O)(=O)c2ccc(C)cc2)cc1OC	none
O=C1CN(C(=O)NCC(=O)N2CCCC2)c2ccccc2N1	none
Cc1ccccc1CC1(CO)CCCN(C(=O)c2ccoc2)C1 (configuration not stated)	none (no result: AGP1-GFP MLPCN, LAP4 TOR yeast, RPL19A TOR yeast, MEP2-GFP yeast, CIT2-GFP yeast)
Cc1ccc(S(=O)(=O)n2cccc2/C=C/[N+](=O)[O-])cc1	none (no result: AGP1-GFP MLPCN, LAP4 TOR yeast, RPL19A TOR yeast, MEP2-GFP yeast, CIT2-GFP yeast)
O=C(O)CCCN1C(=O)/C(=C/c2ccc(-c3nc4ccccc4s3)o2)SC1=S	DSG3 Ab inh 89
Cc1nn(-c2ccccc2)nc1CNC(=O)C1CC1	none (no result: DSG3 Ab inh)
CC(=O)Nc1cccc(OCc2ccc(S(=O)(=O)Cc3ccccc3)cc2)c1	DSG3 Ab inh 58
COC(=O)c1ccc(NS(=O)(=O)c2ccc3c(c2)oc(=O)n3C)cc1	DSG3 Ab inh 92
Cc1ccc(/C=C2\SC(=S)N(C3CCS(=O)(=O)C3)C2=O)o1 (configuration not stated)	none
N#CC12COC3(CCCCC3C1(C#N)C#N)OC2=N (configuration not stated)	AGP1-GFP MLPCN inconclusive, RPL19A TOR yeast 48[may fluoresce violet], MEP2-GFP yeast 182[may fluoresce violet], CIT2-GFP yeast inconclusive
O=C(c1ccoc1)N1CCN(c2cc(-c3cccc(F)c3)nc3cc(-c4cccc(Cl)c4)nn23)CC1	none (no result: AGP1-GFP MLPCN, LAP4 TOR yeast, RPL19A TOR yeast, MEP2-GFP yeast, CIT2-GFP yeast)
O=C(Nc1ccc(Nc2ccccc2)cc1)C1CC1	none
O=C(C1=C(O)C(=O)N(c2ncccn2)C1c1ccc(F)cc1)c1ccco1 (configuration not stated)	RPL19A TOR yeast 43[may fluoresce violet], MEP2-GFP yeast 506[may fluoresce violet] (no result: AGP1-GFP MLPCN, LAP4 TOR yeast, CIT2-GFP yeast)
CCOC(=O)c1ccc(S(=O)(=O)N2CCC(C(=O)NCC3COc4ccccc4O3)CC2)cc1 (configuration not stated)	none (no result: AGP1-GFP MLPCN, LAP4 TOR yeast, RPL19A TOR yeast, MEP2-GFP yeast, CIT2-GFP yeast)
CC(O)C(NS(=O)(=O)c1ccc(Cl)cc1)C(=O)OCCOc1ccc(F)cc1 (configuration not stated)	none (no result: AGP1-GFP MLPCN, LAP4 TOR yeast, RPL19A TOR yeast, MEP2-GFP yeast, CIT2-GFP yeast)
N#CC1=C(N)Oc2cc(O)ccc2C1c1cccnc1 (configuration not stated)	MEP2-GFP yeast 210[may fluoresce violet], CIT2-GFP yeast inconclusive
CCn1c(=O)c(C(=O)Nn2c(C)nc3ccccc3c2=O)c(O)c2ccccc21	none
O=C1OC2(c3ccccc31)c1cc(I)c(O)c(I)c1Oc1c2cc(I)c(O)c1I	LAP4 TOR yeast 243, MEP2-GFP yeast 257, CIT2-GFP yeast 169 (no result: DSG3 Ab inh)
Cc1ccc2cc(CCl)c(Cl)nc2c1	AGP1-GFP MLPCN inconclusive, RPL19A TOR yeast 36[may fluoresce violet], MEP2-GFP yeast 791[may fluoresce violet], CIT2-GFP yeast inconclusive
CCOc1ccccc1-c1nnc(SCC(=O)NC2CC2)n1CC	none
CC1CCCCN1C(=O)COC(=O)c1cc(Cl)c2c(c1)OCO2 (configuration not stated)	none (no result: AGP1-GFP MLPCN, LAP4 TOR yeast, RPL19A TOR yeast, MEP2-GFP yeast, CIT2-GFP yeast)
COc1ccc(NS(=O)(=O)c2ccc(-c3coc(C)n3)cc2)cc1OC	none
O=Nc1c(O)c2ccccc2c2ccccc12	LAP4 TOR yeast 210.5
CCOCCCNC(=O)/C(C#N)=C/c1ccc(-c2ccc(S(=O)(=O)N3CCOCC3)cc2)o1	none
COCC(=O)Nc1cc([N+](=O)[O-])ccc1C	MEP2-GFP yeast 216 (no result: RPL19A TOR yeast)
CC(C)c1ccccc1NC(=S)NCC1(N(C)C)CCCCC1	none
CC[n+]1c(/C=C/C=C/N(C(C)=O)c2ccccc2)sc2ccccc21	LAP4 TOR yeast 273, MEP2-GFP yeast 514, CIT2-GFP yeast 395 (no result: DSG3 Ab inh)
C#CCOCCOCCOCCNc1nc(N2CCN(C(=O)CCCCCCCCCCNC(=O)[C@@H](CCC(=O)O)n3cc(CCCCCN)nn3)CC2)nc(N2CCN(C(=O)CCCCCCCCCCNC(=O)[C@H](CO)n3cc(CCCCCN)nn3)CC2)n1	none
Cc1[nH]ccc2cc3nc4ccccc4c3cc12	none (no result: AGP1-GFP MLPCN, LAP4 TOR yeast, RPL19A TOR yeast, MEP2-GFP yeast, CIT2-GFP yeast)
CCOC(=O)c1ccc(NS(=O)(=O)c2ccc3c(c2)n(C)c(=O)n3C)cc1	DSG3 Ab inh inconclusive
O=c1[nH]cc(S(=O)(=O)N2CCN(c3ccccc3F)CC2)c(=O)[nH]1	none (no result: AGP1-GFP MLPCN, LAP4 TOR yeast, RPL19A TOR yeast, MEP2-GFP yeast, CIT2-GFP yeast)
Cc1cccc(NC(=O)c2cc3c(s2)-c2c(C)cccc2OC3)n1	MEP2-GFP yeast 221.9[may fluoresce violet], CIT2-GFP yeast inconclusive
CC(OC(=O)CSc1ccc([N+](=O)[O-])cc1)C(=O)NCc1ccccc1 (configuration not stated)	LAP4 TOR yeast 201
CSc1sc(C(=O)NCC2CC2)c2c1S(=O)(=O)N(C)c1ccccc1-2	DSG3 Ab inh 93
COc1ccc(NC(=O)CSc2nnc(-c3cccnc3)o2)c(OC)c1	none
Cc1ccc(S(=O)(=O)N2CCC(C(=O)OCC(=O)N(C)C3CCS(=O)(=O)C3)CC2)cc1C (configuration not stated)	none
Cc1ccc(C(=O)NS(=O)(=O)c2ccc(N=NN(C)C)cc2)cc1	none
CSc1cccc(NS(=O)(=O)c2ccc(-c3coc(C)n3)cc2)c1	DSG3 Ab inh 3.0
COc1cc(/C=C2\CC/C(=C\c3cc(OC)c(OC)c(OC)c3)C2=O)cc(OC)c1OC	none
O=C(OCC(=O)N1CCN(C(=O)c2ccco2)CC1)c1ccccc1O	none (no result: LAP4 TOR yeast)
Clc1ccc2nc(N3CCNCC3)nc(-c3ccccc3)c2c1	AGP1-GFP MLPCN inconclusive, LAP4 TOR yeast inconclusive, RPL19A TOR yeast 39[may fluoresce violet], MEP2-GFP yeast inconclusive, CIT2-GFP yeast inconclusive (no result: DSG3 Ab inh)
C#CCOCCOCCOCCNc1nc(N2CCN(C(=O)CCCCCCCCCCNC(=O)[C@@H](CCSC)n3cc(CCO)nn3)CC2)nc(N2CCN(C(=O)CCCCCCCCCCNC(=O)[C@H](CO)n3cc(CCCCCN)nn3)CC2)n1	none
COc1ccc(N(Cc2cc(=O)[nH]c3ccccc23)C(C)=O)cc1	none

Source: PubChem BioAssay
